PubChem BioAssay AID2130 (The Scripps Research Institute Molecular Screening Center, 2009)
The whole screen tested about 320,000 compounds, of which about 1,700 (0.53%) were called active.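 The calls were made as follows: active = inhibition above the campaign mean of all compounds plus 3 SD (cut at about 26% in these data); inactive = the rest.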 For the sample, actives were picked, then their nearest neighbours and some compounds at random.

Each molecule was assayed against Protein phosphatase methylesterase 1 (Homo sapiens) (UniProt Q9Y570) (assay: PME-1 inhibitors via competitive probe labeling, primary screen, biochemical, fluorescence polarization, FP-Rh probe, HTS (AID 2130;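 also: competitive labeling of PME-1 active site by serine hydrolase directed probe; 0% = PME-1 with DMSO and 100% = wells lacking PME-1 enzyme; inhibitors block probe labeling so polarization falls and inhibition rises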)). Conditions: recombinant PME-1, FP-Rh probe fluorescence polarization; at 5.9 µM; stronger effect = higher value.
Chain of Protein phosphatase methylesterase 1 (Homo sapiens) (Q9Y570 whole entry, looked up): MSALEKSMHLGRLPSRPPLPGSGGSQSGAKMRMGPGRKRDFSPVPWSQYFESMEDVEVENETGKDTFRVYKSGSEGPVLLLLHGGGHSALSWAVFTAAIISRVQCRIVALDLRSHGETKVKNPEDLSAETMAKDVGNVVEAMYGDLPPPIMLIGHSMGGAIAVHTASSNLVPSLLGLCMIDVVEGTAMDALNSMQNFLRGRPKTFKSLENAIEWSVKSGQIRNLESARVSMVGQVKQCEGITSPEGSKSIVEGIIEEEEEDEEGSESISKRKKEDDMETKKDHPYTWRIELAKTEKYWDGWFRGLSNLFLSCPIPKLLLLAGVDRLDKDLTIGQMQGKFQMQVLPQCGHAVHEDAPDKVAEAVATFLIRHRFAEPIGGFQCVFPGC

SMILES	inhibition
COc1ccc(NC(C(=O)Nc2cccc(C(C)=O)c2)c2ccccc2)cc1 (stereo not given)	34.5% (active)
Cc1cccc(N(Cc2ccccc2)C(=O)c2cc(S(=O)(=O)N3CCOCC3)ccc2F)c1	8.02% (inactive)
N=c1n(CCc2ccccc2)c2ccccc2n1Cc1ccccc1F	-11% (inactive)
O=S1(=O)CCOC[C@H](CC2CCCCC2)N1Cc1ccc(F)cc1	1.92% (inactive)
COc1ccc2nc(NC(=O)c3ccc(Br)s3)sc2c1	-12.8% (inactive)
Cc1cc(C)cc(NC(=S)NCCc2c[nH]c3ccccc23)c1	26.7% (active)
Nc1nonc1-n1nnc(C(=O)N/N=C/c2c[nH]c3ccccc23)c1-c1ccccc1	34.1% (active)
CC(C)c1c(C(=O)N/N=C/c2ccccc2C(=O)O)nnn1-c1nonc1N	3.05% (inactive)
Cc1cc(=O)oc2cc(NC(=O)C3CC(=O)N(Cc4ccccc4)C3)ccc12 (stereo not given)	7.03% (inactive)
COC(=O)c1sc(=S)n(-c2ccc(Cl)cc2)c1C	-0.65% (inactive)
CCCOc1ccc(CNC(=O)C2CCN(c3nn4c(=O)cc(C)nc4s3)CC2)cc1	-0.67% (inactive)
COc1ccccc1N1CCN(/N=C/c2ccc(O)cc2O)CC1	2.94% (inactive)
Cc1cccc(COc2ccccc2/C=N/Nc2ccc([N+](=O)[O-])cc2)c1	11.9% (inactive)
FC(F)(F)c1cccc(-c2nc(COc3ccc(Cl)cc3Cl)no2)c1	-0.04% (inactive)
CCOC(=O)c1c(C)oc2ccc(OCC(=O)N(CC)CC)cc12	-5.01% (inactive)
O=C(NNc1c2ccccc2nc2ccccc12)c1cc2ccccc2cc1O	76.5% (active)
CCc1ccc(NC(=O)CN2C(=O)COc3ccc(S(=O)(=O)N4CCCC4)cc32)cc1	-0.43% (inactive)
COc1ccc(Nc2nc(-c3cccnc3)nc3ccccc23)cn1	0.55% (inactive)
COc1cccc(C(=O)Nc2nnc(S(=O)(=O)N3CCCCC3)s2)c1	-0.5% (inactive)
O=C(CNCc1cccs1)Nc1cc(S(=O)(=O)N2CCCC2)ccc1Cl	22% (inactive)
COC(=O)C1=C(C)NC(=S)NC1c1ccc(OCC(=O)N2CC(C)OC(C)C2)c(OC)c1 (stereo not given)	4.05% (inactive)
COC(C(=O)Nc1ccc(C(C)=O)cc1)c1ccccc1 (stereo not given)	-5.79% (inactive)
CCOC(=O)C1Sc2[nH]c(=O)sc2C(c2ccc(Cl)cc2)C1C(=O)OCC (stereo not given)	9.44% (inactive)
Cc1cc(C)c(C)c(S(=O)(=O)Nc2ccc(O)cc2)c1C	6% (inactive)
CN(CCc1ccccn1)S(=O)(=O)c1ccc2c3c(cccc13)C(=O)N2	7.3% (inactive)
